# BoNT A protease – blocks Botulinum neurotoxin A light chain protease; multiplex microsphere protease substrate cleavage, flow cytometry; inhibition, % at 10 µM; 360,000 compounds, 0.17% hits; AID 588499; note: plate controls were buffer without enzyme for full effect and enzyme alone for no effect
# BoNT F protease – blocks Botulinum neurotoxin F light chain protease; Multiplex microsphere protease cleavage assay, flow cytometry; inhibition, % at 10 µM; 360,000 compounds, 0.22% hits; AID 588497; in the data active = inhibition above about 35%, passing the limit was not always enough; inconclusive = no clear call, values can overlap the other calls; note: plate controls were buffer without enzyme for full effect and enzyme alone for no effect
# Mtb FBA inh – Mtb fructose-bisphosphate aldolase inhibition; P9WQA3; purified M. tuberculosis FBA, fluorescence read-out; inhibition, % at 1 µM; 360,000 compounds, 2.3% hits; in the data active = inhibition above about 27%;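 note: 0% = vehicle and 100% = reference inhibitor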
# Anthrax LF inh2 – blocks Bacillus anthracis lethal factor protease | P15917 | multiplex microsphere protease cleavage assay, LF | inhibition, % at 10 µM | 360,000 compounds, 0.12% hits; note: plate controls were buffer without enzyme for full effect and enzyme alone for no effect
# GDH-TPI counter – inhibits GDH-TPI coupling enzymes, artifact for Mtb FBA screen | 360,000 compounds, 1.2% hits | AID 588335 | inhibition, % at 4.8 µM | GDH-TPI coupled enzyme counterscreen, NADH absorbance; in the data active = inhibition above about 30%;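 note: 0% = DMSO wells and 100% = wells lacking the enzyme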
# Autofluor counter – counter-screen for toxin protease inhibitors: compound fluorescence; compound autofluorescence counterscreen, microsphere flow cytometry; hits give high values; fluorescence intensity (concentration not given with the values); 360,000 compounds, 3.1% hits; in the data active = fluorescence intensity above about 16000; inconclusive = no clear call, values can overlap the other calls
# * hit, by the source's call; ? = inconclusive; . = not tested or not shown; + = active, no number. Shown are actives, neighbours in structure and some others; about 6.6% of the full set was active somewhere. Cut-off read from the data, not from the text of the source, unless noted: active = inhibition above about 30%; inconclusive = no clear call, values can overlap the other calls; inactive = below that.
SMILES,BoNT A protease,BoNT F protease,Mtb FBA inh,Anthrax LF inh2,GDH-TPI counter,Autofluor counter
COC(=O)N(C)c1nc2ccccc2s1,0,-11,0,-5,11,2532
CCN(CC)C1CCN(C(=O)c2cc(COc3ccc(-n4cncn4)cc3)on2)C1 (configuration not stated),0,0,7,-3,15,4421
CCOC(=O)c1c(C)nc2c(C)cccn12,0,-3,0,-5,-10,2810
Cc1noc(NS(=O)(=O)c2ccc(NC(=O)NC(C)(C(F)(F)F)C(F)(F)F)cc2)c1C,0,-12,8,1,-4,3849
O=C(c1ccc(NC2=NC3CS(=O)(=O)CC3S2)cc1)N(CCO)Cc1ccccc1 (configuration not stated),6,9,4,6,7,5571
O=C(CSc1nnc(-c2ccc(O)cc2)o1)Nc1ccc2c(c1)OCCO2,0,-1,1,-1,4,3433
COc1ccc(NC(=O)COc2ccccc2Cc2ccccc2)cc1S(=O)(=O)N1CCOCC1,-1,-12,1,-5,-5,5568
COCCn1ccc2c(OCC(=O)Nc3cccc(NC(C)=O)c3)cccc2c1=O,6,-3,3,11,7,5378
COc1ccc(OC)c(CCNC(=O)CS(=O)(=O)Cc2nc(-c3ccc(C)cc3)oc2C)c1,-3,-5,0,-1,3,23969*
Cc1ccc(Cn2c(=N)c(S(=O)(=O)c3ccc(Br)cc3)cc3c(=O)n4ccccc4nc32)cc1,1,4,2,4,2,5672
O=C(Nc1ccc(N2CCOCC2)nc1)c1ccc(Cl)cc1,0,-1,-1,-1,10,22714*
CCOC(=O)c1c(NC(C)=O)sc2c(O)cccc12,-5,-6,1,0,3,21384*
O=C(Cc1ccc2cccnc2c1)c1ccc(O)cc1O,0,-6,-3,-1,52*,6667
Cc1cccc(OCC(=O)N2CCC3(CC2)CC(=O)c2ccccc2O3)c1,?,-9,6,4,8,?
CCOC(=O)c1ccc2[nH]c3c(c2c1)CCCCC3=O,1,-6,7,-1,26,12626
COc1ccc(C(=O)OCC(=O)N(Cc2ccccc2)Cc2ccccc2)c(O)c1,0,-5,-3,-4,9,3831
Cc1ccc2c(c1)c1ncnc(N3CCOCC3)c1n2C,1,9,126*,3,10,2480
Fc1ccc(Nc2c(-c3ccco3)nc3ccccn23)cc1,0,-2,133*,-2,4,2610
O=C(c1ccc(O)cc1)c1ccc(O)cc1O,0,-8,1,1,35*,4616
Cc1ccc(S(=O)(=O)N(CC(=O)O)Cc2ccccc2)cc1,0,0,0,-4,3,11275
CCOC(=O)c1ccc(N2C(=O)c3n[nH]c(C)c3C2c2ccc(OC)c(OC)c2)cc1 (configuration not stated),?,4,-1,1,6,19224*
COc1cc(-c2nc3ccccc3s2)ccc1O,0,4,150*,-2,19,11178
CCOc1ccc2c(C)cc(=O)oc2c1OCC,0,6,10,7,12,2512
COc1cccc(C2C(C#N)=C(N)Oc3c2oc(CO)cc3=O)c1OC (configuration not stated),1,2,-5,-1,-3,22208*
Cc1ccc(C)c2nc3sc(C(=O)O)cc3cc12,-1,-8,24,-6,4,4196
SMILES,BoNT A protease,BoNT F protease,Mtb FBA inh,Anthrax LF inh2,GDH-TPI counter,Autofluor counter
Cc1ccc(Cn2ccc(NC(=O)c3cc(-c4ccc(Br)cc4)on3)n2)cc1,-3,-5,2,-2,4,16876*
CS(=O)(=O)N1N=C(c2cccs2)CC1c1ccc(Cl)o1 (configuration not stated),1,-1,3,2,0,2913
Cc1c(NC(=O)C(C)OC(=O)CCc2c[nH]c3ccccc23)c(=O)n(-c2ccccc2)n1C (configuration not stated),0,-8,0,-5,12,5822
COC(=O)c1c(NS(=O)(=O)c2cccs2)sc2c1CCCC2,-4,-7,0,-5,12,25083*
NCCCCCc1nnc(SCc2ccc(Cl)cc2Cl)o1,?,?,-2,?,9,?
COc1ccc2sc(NC(=O)CC(C)C)nc2c1,0,0,-1,-1,8,20332*
COc1ccc2cc3cc(C(=O)NCc4cccs4)oc3nc2c1,0,0,+,-4,31*,6459
Oc1cccc(Oc2ncc(C(F)(F)F)cc2Cl)c1,0,-4,-3,0,-5,2545
O=c1[nH]ncc(N/N=C\c2ccc(O)cc2O)c1Cl,0,0,2,-2,38*,2333
Cc1nc2cc(-c3ccccc3)nn2c(C)c1CCC(=O)N1CCC2(CC1)OCCO2,-1,-1,3,-2,28,16588*
O=C(COC(=O)C1CC1)c1c[nH]c2ccccc12,4,5,5,-16,-1,19998*
COC1=CC(=O)C(OC)=C(OC)C1=O,-1,-20,1,15,2,?
CCn1c(=O)c(=O)[nH]c2cc(C(=O)NC3CC3)ccc21,0,-7,2,-4,11,7739
Cc1cccc(NC(=O)CSc2nnc(-c3ccccc3C)o2)c1,2,1,-2,-4,-10,18972*
Cc1nn(CC(=O)Nc2ccc(N3CCOCC3)cc2)c(C)c1Cl,0,1,2,1,-7,5654
COc1ccc2c(CN(Cc3ccccc3)Cc3ccccc3)cc(=O)oc2c1,0,6,7,-5,.,6000
CCSc1nnc(NC(=O)c2csc3c2CCC(C)C3)s1 (configuration not stated),0,-1,-1,-2,-2,10092
COc1ccc(S(=O)(=O)N(CC(=O)NCc2ccncc2)c2ccc(C)cc2)cc1OC,0,14,-6,-8,-3,4098
O=C(COc1ccccc1)N/N=C/c1ccc(O[C@@H]2O[C@H](CO)[C@@H](O)[C@H](O)[C@H]2O)cc1,0,-3,-2,-3,7,2492
CCOC(=O)c1c(C)c(C(=O)NCCCOC)c(C)n1C,?,0,3,-2,-7,20527*
Cn1c2ccccc2c(=O)c2ccc(C#CC3(O)CCCCC3)cc21,6,10,171*,6,12,3729
